The record followed here is PubChem BioAssay.

“And” between values parts separate entries of the source, which are not always exact repeats. Equal values may be shown once. For some of these results: Results with a measured potency or affinity are listed apart. The source made the active and inactive calls. Unless noted, how the calls were made is not given here.

Test [1] can be described thus: compounds altering circadian rhythm period length – cell-based, LOPAC library, luminescence reporter (AID 2774).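 Further: values are relative to mean of DMSO wells on each plate.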 Particulars: circadian reporter cells, at 7 µM, actives lie on both sides.
Test [2] can be described thus: P. berghei load reduction in hepatocytes – cell-based, HepG2, luciferase luminescence, HepG2 viability, primary screen (AID 624349; in the data active means parasite load remaining mostly below about 12%, no sharp cut-off; inactive means mostly above about 10%;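 further: 100% = mean of DMSO negative control wells on the same plate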). Particulars: P. berghei liver stage in HepG2, luciferase luminescence, concentration not given here; parasite load remaining: stronger effect = lower value; viability: measured here: HepG2 viability without parasites.
Test [3] deals with 6-phosphogluconate dehydrogenase, decarboxylating (Homo sapiens) (UniProt P52209). In words: inhibition of human phosphogluconate dehydrogenase – biochemical, recombinant enzyme, NADPH absorbance, primary screen (AID 1159550;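 active means at least 20% inhibition of 6-phosphogluconate dehydrogenase activity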). The conditions noted are these: recombinant 6PGD, NADPH absorbance 341 nm; at 10 µM; stronger effect = higher value.
Chain of 6-phosphogluconate dehydrogenase, decarboxylating (Homo sapiens) (P52209 whole entry, looked up): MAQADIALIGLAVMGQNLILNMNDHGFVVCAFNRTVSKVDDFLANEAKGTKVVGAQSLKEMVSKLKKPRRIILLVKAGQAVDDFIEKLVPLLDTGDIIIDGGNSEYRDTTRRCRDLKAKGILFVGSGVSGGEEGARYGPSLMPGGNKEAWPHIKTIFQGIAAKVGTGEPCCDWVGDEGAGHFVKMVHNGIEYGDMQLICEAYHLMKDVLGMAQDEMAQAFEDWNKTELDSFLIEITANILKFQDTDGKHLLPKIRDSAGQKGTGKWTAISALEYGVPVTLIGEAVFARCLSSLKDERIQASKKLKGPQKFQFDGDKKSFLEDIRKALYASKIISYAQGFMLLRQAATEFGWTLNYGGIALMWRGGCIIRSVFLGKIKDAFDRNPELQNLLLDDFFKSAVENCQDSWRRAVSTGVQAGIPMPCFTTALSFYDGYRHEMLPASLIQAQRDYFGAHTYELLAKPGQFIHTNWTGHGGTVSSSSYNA
The nature of test [4]: EMT-state selective cytotoxicity in co-culture – imaging, PC-3E GFP, TEM4-18 mCherry, primary screen (AID 1345086;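 active means compounds killing one labelled cell type while sparing the other, by normalised counts and ratio limits, not self-fluorescent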;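 on all read-outs here: cells exposed to compound for 72 h before imaging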;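 on red/green cell ratio (normalised): normalised mesenchymal count divided by normalised epithelial count so high means epithelial killing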). The conditions noted are these: PC-3E GFP / TEM4-18 mCherry co-culture, imaging cell counts, at 1 µM; for red/green cell ratio (normalised): actives lie on both sides, counts scaled to control wells, 1 = unselective.
The nature of test [5]: viability loss with induced miR-34 in A549 – imaging, A549 dox-inducible miR-34, nuclei and caspase counts, primary screen (AID 1347080;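 active means compounds whose cell count with miR-34 switched on is under 0.7 times the count with it off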). Particulars: A549 miR-34 inducible, Hoechst nuclei count, 48 h.
The nature of test [6]: blockers of cellular phospholipid synthesis – cell-based, LOPAC library, screen 4, primary screen (AID 1347384). The conditions noted are these: animal cells, phospholipid biosynthesis inhibition screen; at 10 µM.
Test [7] has as its target Mitogen-activated protein kinase 7 (Homo sapiens) (UniProt Q13164). The test is described as follows: Gal4-ERK5 driven luciferase induction – cell-based, HTS, primary screen (AID 1508626;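 active means luciferase signal above three times the same-plate solvent-only control wells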;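 further: luciferase driven by Gal4-ERK5 fusion binding five Gal4 sites before minimal TATA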). The conditions noted are these: HeLa Gal4-ERK5 transactivation, 18 h, at 5 µM, stronger effect = higher value.
Test [8] is described as follows: galactose survival enhancers in mitochondrial complex I cybrids – cell-based, galactose medium, ATP luminescence, primary screen (AID 1645843;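 active means z-score of at least 1.8 in each of two replicates, scored against plate mean and spread of sample wells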;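 further: positive z means more ATP and so rescue of galactose-driven cybrid death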). Particulars: complex I mutant cybrid cells, 72 h, stronger effect = higher value.
A short description of test [9]: blockers of polyQ-driven CASP3 activation – cell-based (AID 1583). The conditions noted are these: polyglutamine-induced caspase-3 activation, cell assay; stronger effect = higher value;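 tested at 10 µM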.
The nature of test [10]: yeast 75Q aggregation reduction – 75Q-TubU reporter (AID 1593). Particulars: Yeast 75Q polyglutamine aggregation reporter.
Test [11] is described as follows: restoration of touch response, mutant HTT neurons – whole organism, C. elegans mechanosensory neurons, N-terminal huntingtin (AID 1599). The conditions noted are these: C. elegans polyQ-huntingtin mechanosensory neurons, stronger effect = higher value.
A short description of test [12]: blockers of cytochrome c efflux from mitochondria – biochemical, purified mitochondria (AID 1603).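 Further: mouse liver mitochondria challenged with calcium chloride; signal normalized to the plate average as 100%.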 Particulars: stronger effect = lower value.
Test [13] is described as follows: polyglutamine aggregate formation blockers (AID 1604). The conditions noted are these: polyglutamine-induced protein aggregation inhibition assay; stronger effect = higher value; tested at 2.5 µM.
The nature of test [14]: glutamate transport activators, MN-1 cells, MN-1 cell line (AID 1612).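 Further: tested at 1 µM final; 0% = mean of DMSO vehicle wells on each plate; positive means more glutamate uptake than control and negative means less.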 The conditions noted are these: MN-1 motor neuron cells, stronger effect = higher value.
A short description of test [15]: 75Q-TubH aggregate inhibition, S. cerevisiae, yeast (AID 1616). The conditions noted are these: S. cerevisiae 75Q-TubH polyglutamine aggregation suppression; stronger effect = higher value.
A short description of test [16]: compounds altering viability of human ES cells (AID 493140).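 Further: cells exposed to compounds for four days before counting.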 The conditions noted are these: human embryonic stem cell survival screen; stronger effect = higher value.
The nature of test [17]: MELAS cybrid and Rieske KO viability enhancers – cell-based, MELAS cybrids, Rieske KO mouse fibroblasts, CellTiter-Glo, primary screen (AID 1508586;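 active means mean z-score across replicates of 1.96 or higher in either the MELAS or the Rieske mutant cell line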;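 further: z relative to plate mean and SD of compound and empty wells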). Particulars: low glucose.
Test [18] deals with NAD(+) hydrolase SARM1 (Homo sapiens) (UniProt Q6SZW1). The test is described as follows: blocking NAD cleavage by SARM1 SAM-TIR – cell lysate, NAD-Glo luminescence (AID 1508614;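 active means compound whose remaining NAD level is above about 45 nM, limit read from the data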). The conditions noted are these: SAM-TIR HEK293T lysate NADase, at 1 µM, stronger effect = higher value.
Chain of NAD(+) hydrolase SARM1 (Homo sapiens) (Q6SZW1 whole entry, looked up): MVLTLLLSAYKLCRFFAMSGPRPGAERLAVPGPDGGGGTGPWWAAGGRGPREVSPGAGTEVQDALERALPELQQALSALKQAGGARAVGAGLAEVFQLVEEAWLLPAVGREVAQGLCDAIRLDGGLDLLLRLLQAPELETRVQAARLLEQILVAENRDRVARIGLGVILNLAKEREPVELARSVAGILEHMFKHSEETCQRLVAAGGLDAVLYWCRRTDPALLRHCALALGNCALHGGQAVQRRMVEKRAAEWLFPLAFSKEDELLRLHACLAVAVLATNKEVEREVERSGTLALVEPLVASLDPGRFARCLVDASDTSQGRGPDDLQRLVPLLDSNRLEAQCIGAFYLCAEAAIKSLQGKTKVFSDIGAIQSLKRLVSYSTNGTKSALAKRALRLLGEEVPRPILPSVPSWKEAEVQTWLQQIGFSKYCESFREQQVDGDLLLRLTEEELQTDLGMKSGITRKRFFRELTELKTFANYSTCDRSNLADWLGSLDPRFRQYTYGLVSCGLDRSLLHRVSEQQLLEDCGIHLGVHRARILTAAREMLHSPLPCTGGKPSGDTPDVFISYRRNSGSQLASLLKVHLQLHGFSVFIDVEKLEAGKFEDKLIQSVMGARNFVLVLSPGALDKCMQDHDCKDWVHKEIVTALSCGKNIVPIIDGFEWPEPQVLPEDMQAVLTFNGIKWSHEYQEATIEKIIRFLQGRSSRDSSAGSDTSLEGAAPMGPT
Test [19] can be described thus: GFP-Q80 aggregate reduction, neuronal-like cells, cell-based, NGF-treated PC12, GFPQ80 (AID 1614).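 Further: lower means fewer inclusions and 0 means no inclusions at all.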 The conditions noted are these: PC12 NGF-treated GFP-polyQ80 inclusion reduction.
The mark [20] stands for this setting: measured here: epithelial PC-3E GFP cell survival.
The mark [21] stands for this setting: measured here: mesenchymal TEM4-18 mCherry cell survival.
Where [22] appears, read: stronger effect = lower value, cell number ratio, induced over uninduced.
Where [23] appears, read: measured here: relative caspase fold change +Dox/-Dox.
Setting [24] is: measured here: total cells with miR-34 induction, stronger effect = lower value.
[25] abbreviates: measured here: total cells without miR-34 induction.
[26] abbreviates: MELAS cybrid survival, CellTiter-Glo 48 h, stronger effect = higher value.
Setting [27] is: Rieske KO mouse fibroblast survival, CellTiter-Glo 72 h.

Chain of Mitogen-activated protein kinase 7 (Homo sapiens) (Q13164 whole entry, looked up, the tested form may be a part): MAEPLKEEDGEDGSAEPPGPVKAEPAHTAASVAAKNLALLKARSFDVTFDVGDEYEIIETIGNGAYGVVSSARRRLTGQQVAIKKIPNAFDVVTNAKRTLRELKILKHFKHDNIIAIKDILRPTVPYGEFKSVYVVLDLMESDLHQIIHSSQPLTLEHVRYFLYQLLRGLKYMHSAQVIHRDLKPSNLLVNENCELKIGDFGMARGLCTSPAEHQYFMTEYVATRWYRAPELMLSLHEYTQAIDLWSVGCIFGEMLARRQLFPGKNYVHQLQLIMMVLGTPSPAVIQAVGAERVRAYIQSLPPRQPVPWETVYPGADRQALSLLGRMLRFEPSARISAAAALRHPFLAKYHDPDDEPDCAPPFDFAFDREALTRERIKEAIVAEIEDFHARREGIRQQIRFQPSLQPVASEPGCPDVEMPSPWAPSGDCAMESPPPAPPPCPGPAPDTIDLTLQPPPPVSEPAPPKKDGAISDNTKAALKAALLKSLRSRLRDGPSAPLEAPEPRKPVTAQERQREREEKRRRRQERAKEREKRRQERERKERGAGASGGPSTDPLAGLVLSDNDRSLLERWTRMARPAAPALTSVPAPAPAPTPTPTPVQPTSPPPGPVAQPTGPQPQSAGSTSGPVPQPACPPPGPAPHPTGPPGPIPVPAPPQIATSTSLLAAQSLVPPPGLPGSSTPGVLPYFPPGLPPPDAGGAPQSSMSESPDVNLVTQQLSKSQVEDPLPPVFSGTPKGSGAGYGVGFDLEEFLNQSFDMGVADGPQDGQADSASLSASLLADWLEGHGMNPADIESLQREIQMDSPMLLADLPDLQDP

Regarding `NCCCCC(=O)O`, the period change in test [1] is 0.155 h (inactive). Also, the parasite load remaining in test [2] is 89.3% (inactive). This compound also gave a viability in test [2] of 71.9%. Moreover, the inhibition in test [3] is -7.89% (inactive). For the same compound, the red/green cell ratio (normalised) in [4] was 0.85 (inactive). Moreover, the normalised cell number is 1.1 in test [4] (setting [20]) and 0.94 in test [4] (setting [21]). For the same compound, the fold change in test [5] (setting [22]) was 1 (inactive); in test [5] (setting [23]) it was 1.48. Besides, the cell count in [5] (setting [24]) and in test [5] (setting [25]) was 10300 each time. Besides, in test [6], the call was inactive. The luciferase signal in test [7] is 52 AU (inactive). Also, in test [8], the z-score is 0.885 (inactive).

For the compound `CC(CN(C)C)CN1c2ccccc2Sc2ccccc21` (stereo not drawn), the inhibition in [9] is -4.15%; in test [3] it was 3.47% (inactive). This compound also yielded a score in test [10] of 1.25. The compound also came in with a rescue above control in [11] of 0. Further, the cytochrome c release ratio in test [12] stood at 1.2. The inhibition of aggregation in test [13] turned out to be 52.6%. The glutamate uptake change in test [14] was -15.4%. The aggregation suppression score in test [15] came to 1.08. The survival in [16] was 1.08 (inactive). The parasite load remaining in test [2] was 56% (inactive) and 101% (inactive) and 20% (inactive). Also, in test [2], the viability is 86.7% and 71.6% and 86.5%. For the same compound, the red/green cell ratio (normalised) in test [4] was 0.95 (inactive). In addition, the normalised cell number in test [4] (setting [20]) is 1.1; in [4] (setting [21]) it was 1.05. The fold change in test [5] (setting [22]) is 0.881 (inactive) and 0.895 (inactive); in [5] (setting [23]), 1.1 and 2.21. The cell count in test [5] (setting [24]) is 7480 and 9410; in test [5] (setting [25]) it was 8490 and 10500. Moreover, the z-score is 0.461 (inactive) in test [17] (setting [26]) and -0.196 in test [17] (setting [27]). Also, the remaining NAD in test [18] is 10 nM (inactive). Moreover, in [7], the luciferase signal is 76 AU (inactive).

In the case of `O=c1cc(-c2ccccc2)oc2c(O)c(O)ccc12`, the figures for the inhibition in [9] and in test [3] were 17.3% and -53.2% (inactive), respectively. In test [10], the score amounted to 0.23. Moreover, the rescue above control in [11] was -0.88. In test [12], the cytochrome c release ratio was found to be 0.65. In addition, the inhibition of aggregation in [13] was found to be 81.7%. Also, in test [14], the glutamate uptake change was determined as 0.12%. Further, in test [19], the inclusion score is 1.5. Also, the aggregation suppression score in test [15] was determined as 0.00444. The red/green cell ratio (normalised) in test [4] is 0.99 (inactive). The values for the normalised cell number in test [4] (setting [20]) and in test [4] (setting [21]) were 0.99 and 0.98, respectively. In addition, the fold change was 1.65 (inactive) in test [5] (setting [22]) and 0.979 in test [5] (setting [23]). Besides, the cell count was 3960 in [5] (setting [24]) and 2390 in test [5] (setting [25]). For the same compound, the call in test [6] was inactive. Further, the luciferase signal in test [7] is 32 AU (inactive). For the same compound, the z-score in test [8] was -0.44 (inactive).

`C[N+](C)(C)CC(O)CC(=O)O` (stereo not drawn): the inhibition in [9] was 0.15%; in test [3], -11.2% (inactive). Further, the score in test [10] came out at 1.34. For the same compound, in [11], the rescue above control is -5.96. Besides, in [12], the cytochrome c release ratio was 0.99. Besides, the inhibition of aggregation in test [13] was 88.8%. In [14], the glutamate uptake change is -5.62%. The compound also showed an inclusion score in test [19] of 2. This compound also came in with an aggregation suppression score in test [15] of 1.39. Also, the parasite load remaining in test [2] was 33.4% (inactive). Moreover, the viability in test [2] is 63.9%. Moreover, the red/green cell ratio (normalised) in test [4] is 0.84 (inactive). The values for the normalised cell number in [4] (setting [20]) and in test [4] (setting [21]) were 0.96 and 0.81, respectively. The fold change in test [5] (setting [22]) is 0.835 (inactive); in test [5] (setting [23]), 0.677. Further, the cell count was found to be 6370 in [5] (setting [24]) and 7640 in test [5] (setting [25]). Besides, the results for the z-score in test [17] (setting [26]) and in test [17] (setting [27]) were -0.35 (inactive) and -0.217, respectively. In addition, the luciferase signal in test [7] was 24 AU (inactive).

With `NC1(C(=O)O)CC1`, the period change in [1] is -0.01 h (inactive). Moreover, the inhibition in test [3] is -3.72% (inactive). Further, the red/green cell ratio (normalised) in test [4] was 0.8 (inactive). Besides, the normalised cell number worked out at 1.07 in test [4] (setting [20]) and 0.86 in [4] (setting [21]). The fold change is 0.945 (inactive) in test [5] (setting [22]) and 1.33 in test [5] (setting [23]). The cell count is 9670 in [5] (setting [24]) and 10200 in [5] (setting [25]). Besides, in test [6], the compound was called inactive. In test [7], the luciferase signal is 60 AU (inactive). Moreover, the z-score in [8] was 0.575 (inactive).

By viability is commonly meant a per cent measure of how many cells are alive, often set against a control. By inhibition is commonly meant the change of the read-out against control, counted positive when it falls.
